Holding throughout (test): NCI-60 one-dose screen, 48 h (100 = growth as untreated, 0 = no growth, -100 = all killed)
What all share (settings): 10 µM unless noted

The subject of experiment [1] is HCT-15 colon.
Experiment [2] relates to HT29 colon.
Experiment [3] deals with SNB-75 CNS.
The subject of experiment [4] is SNB-19 CNS.
The test system of experiment [5] is U251 CNS.
The test system of experiment [6] is PC-3 prostate.
For experiment [7], the system named is SK-MEL-5 melanoma.
The subject of experiment [8] is UACC-62 melanoma.
Experiment [9] has as its system LOX IMVI melanoma.
Experiment [10] concerns SK-MEL-28 melanoma.
Experiment [11] concerns SK-MEL-2 melanoma.
The test system of experiment [12] is EKVX NSCLC.
The test system of experiment [13] is SN12C renal.
Experiment [14] has as its system TK-10 renal.
Experiment [15] relates to CAKI-1 renal.
Experiment [16] relates to A498 renal.
Experiment [17] concerns CCRF-CEM leukemia.
Experiment [18] deals with MOLT-4 leukemia.
Experiment [19] deals with UO-31 renal.
Experiment [20] deals with ACHN renal.

For 8 molecules, growth results are on record in PubChem BioAssay (NCI).

“And” between values parts separate entries of the source, which are not always exact repeats. Identical values can stand only once. About 83,000 compounds went through this panel and 20% of them were active in at least one assay; those are over-represented in the sample as a whole.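 Each cell line was grown in a 96-well plate and treated with one concentration of compound for 48 hours. Values below 10 were considered active.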 The source made the active and inactive calls.

Take `CN1CCN(C2CCN(C(=O)Nc3cc(Oc4ccc(NC(=O)C5(C(=O)Nc6ccc(F)cc6)CC5)c(F)c4)ccn3)CC2)CC1`: the growth in experiment [1] was -14.8% (active) and 93.5% (inactive); in experiment [2] it was -60.3% (active) and 46.5% (inactive); in [3], -77.5% (active) and 77.2% (inactive); in experiment [4] it was 3.95% (active) and 115% (inactive); in experiment [5], -86.3% (active) and 98.1% (inactive); in [6], -12.3% (active) and 86.1% (inactive). Further, the growth in [7] was -98% (active) and 80.1% (inactive); in experiment [8] it was -78% (active) and 70.7% (inactive); in [9], -88.3% (active) and 93.1% (inactive); in experiment [10] it was -91.6% (active) and 94.3% (inactive); in [11], 81.3% (inactive); in experiment [12], 3.24% (active) and 99.4% (inactive). Further, the growth in [13] is -55.1% (active) and 50.6% (inactive); in experiment [14], -47.9% (active) and 98.4% (inactive); in experiment [15] it was -34.8% (active) and 44.8% (inactive); in experiment [16] it was -68.6% (active) and 92.8% (inactive); in experiment [17], 0.274% (active) and 101% (inactive); in experiment [18], -10.9% (active) and 86.6% (inactive).

Regarding `O=C(O)CN(CCN(CC(=O)O)CC(=O)O)CCN(CC(=O)O)CC(=O)O`, the growth in [1] is 9.67% (active) and 99.9% (inactive) and 107% (inactive); in [2] it was 2.39% (active) and 108% (inactive) and 94.8% (inactive); in [3], 9.81% (active) and 87.3% (inactive) and 85.8% (inactive); in [4], 27.6% (inactive) and 101% (inactive) and 98.6% (inactive); in [5] it was 4.18% (active) and 106% (inactive) and 94.1% (inactive); in [6], 9.35% (active) and 92.8% (inactive) and 93.5% (inactive). In addition, the growth is 3.74% (active) and 103% (inactive) and 106% (inactive) in [7]; 8.73% (active) and 95.6% (inactive) and 101% (inactive) in experiment [8]; -31.4% (active) and 101% (inactive) and 106% (inactive) in [9]; 24% (inactive) and 105% (inactive) and 99.4% (inactive) in experiment [10]; -31.4% (active) and 101% (inactive) and 93.2% (inactive) in [11]; 1.71% (active) and 99.1% (inactive) and 101% (inactive) in experiment [13]. In addition, the growth in experiment [19] was -3.87% (active) and 77.1% (inactive) and 99.1% (inactive); in [14], -24.1% (active) and 110% (inactive) and 94% (inactive); in experiment [20] it was 97.5% (inactive) and 104% (inactive); in experiment [16], 12.7% (inactive); in experiment [17], 5.22% (active) and 97.7% (inactive) and 102% (inactive); in experiment [18], -17.3% (active) and 113% (inactive) and 96% (inactive).

In the case of `O=[N+]([O-])c1ccc(/C=N\NC(=S)Nc2ccc(F)cc2)cc1`, the growth is 106% (inactive) and 96.6% (inactive) in experiment [1]; 93.9% (inactive) and 95.1% (inactive) in experiment [2]; 92.5% (inactive) and 97.9% (inactive) in experiment [3]; 103% (inactive) and 93.5% (inactive) in [4]; 82.8% (inactive) and 83.4% (inactive) in experiment [5]; 101% (inactive) and 86% (inactive) in experiment [6]. In addition, the growth was 102% (inactive) and 101% (inactive) in experiment [7]; 104% (inactive) and 91% (inactive) in experiment [8]; 88.9% (inactive) in experiment [9]; 103% (inactive) and 104% (inactive) in experiment [10]; 91.1% (inactive) and 110% (inactive) in experiment [11]; 105% (inactive) and 92% (inactive) in [13]. The growth was 96.9% (inactive) and 102% (inactive) in [19]; 109% (inactive) and 107% (inactive) in experiment [14]; 86.2% (inactive) and 93.4% (inactive) in experiment [20]; 97.1% (inactive) and 106% (inactive) in experiment [15]; 119% (inactive) in experiment [16]; 99.4% (inactive) and -3.91% (active) in [17]. In addition, the growth in [18] was 86.9% (inactive) and 98.6% (inactive).

For `CN1CCN(c2ccc3nc(-c4c(N)c5c(F)cccc5[nH]c4=O)[nH]c3c2)CC1`, the growth in [1] is 30.7% (inactive) and 18.7% (inactive); in experiment [2] it was 1.59% (active) and 10.3% (inactive); in [3] it was 35.3% (inactive) and 28.4% (inactive); in experiment [4], 53.9% (inactive) and 61.5% (inactive); in experiment [5], 34.9% (inactive) and 33.5% (inactive); in experiment [6] it was 27.2% (inactive) and 38.4% (inactive). Also, the growth in [7] is 11.2% (inactive) and 36.3% (inactive); in experiment [8] it was 46.5% (inactive) and 41% (inactive); in experiment [9], -66.4% (active) and 16.4% (inactive); in [10], -5.34% (active); in experiment [11], 45.5% (inactive); in experiment [13] it was 26.3% (inactive) and 27.6% (inactive). Besides, the growth in experiment [19] was 7.59% (active) and 16% (inactive); in experiment [14] it was 35.1% (inactive) and 45.8% (inactive); in [20], 17.8% (inactive) and 18% (inactive); in [15] it was 14% (inactive) and 20.4% (inactive); in [16], 29% (inactive) and 14.6% (inactive); in experiment [17] it was 6.23% (active) and 10.7% (inactive). Further, the growth in [18] is -8.41% (active) and 1.37% (active).

As for `Clc1ccc(SSc2ccc(Cl)cc2)cc1`, the growth was 98.8% (inactive) and 92.4% (inactive) in experiment [1]; 98.1% (inactive) and 98.2% (inactive) in experiment [2]; 74.4% (inactive) and 67% (inactive) in experiment [3]; 93.7% (inactive) and 89.2% (inactive) in experiment [4]; 93.4% (inactive) and 61% (inactive) in [5]; 87.3% (inactive) and 46.5% (inactive) in [6]. In addition, the growth in experiment [7] was 105% (inactive) and 73.3% (inactive); in [8], 96.9% (inactive) and 95.8% (inactive); in experiment [9], 97.6% (inactive) and 7.12% (active); in experiment [10], 96.9% (inactive) and 103% (inactive); in experiment [11], 101% (inactive) and 111% (inactive); in experiment [13], 97.5% (inactive) and 42.4% (inactive). For the same molecule, the growth was 85% (inactive) and 46.7% (inactive) in experiment [19]; 88% (inactive) and 106% (inactive) in [14]; 99.4% (inactive) and 99.7% (inactive) in experiment [20]; 95.8% (inactive) and 94.5% (inactive) in experiment [15]; 87.9% (inactive) and 74.6% (inactive) in experiment [16]; 97.9% (inactive) in [17]. Besides, the growth in experiment [18] was 98.6% (inactive).

For the molecule `O=C(Nc1cccc(-n2ccc3c(NC(=O)c4ccccc4)nccc32)c1)c1ccc(Cl)c(C(F)(F)F)c1`, the growth was -15.1% (active) and 34.3% (inactive) in experiment [1]; 43% (inactive) in experiment [2]; 16% (inactive) and 84.4% (inactive) in [3]; 13.8% (inactive) and 55.4% (inactive) in experiment [4]; 43.4% (inactive) in experiment [5]; -30.6% (active) and 51.1% (inactive) in experiment [6]. The growth was -92.4% (active) and 57.4% (inactive) in [7]; 5.48% (active) and 54.1% (inactive) in experiment [8]; -80.3% (active) and 18.4% (inactive) in experiment [9]; -38.9% (active) and 79.8% (inactive) in [10]; 38% (inactive) and 87.3% (inactive) in [12]; -40% (active) and 64.5% (inactive) in experiment [13]. The growth was 93.1% (inactive) in experiment [14]; 13% (inactive) and 53.5% (inactive) in experiment [20]; -66.7% (active) and 42.8% (inactive) in experiment [15]; 15.3% (inactive) and 75.5% (inactive) in experiment [16]; -25.3% (active) and 40.3% (inactive) in [17]; -4.82% (active) and 10.3% (inactive) in experiment [18].

As to `CCOc1ccc2cc(-c3nn(CC4CCNCC4)c4ncnc(N)c34)ccc2c1`, the growth is 81.7% (inactive) and 29.8% (inactive) in [1]; 69.6% (inactive) and 18.5% (inactive) in [2]; 52.9% (inactive) and 24.8% (inactive) in [3]; 102% (inactive) and 65.9% (inactive) in experiment [4]; 83.3% (inactive) and 40.2% (inactive) in [5]; 78% (inactive) and 31.4% (inactive) in experiment [6]. The growth in experiment [7] was 90.5% (inactive) and -2.12% (active); in experiment [8], 14.7% (inactive); in experiment [9], 83% (inactive) and 5.47% (active); in [10], 104% (inactive) and -35.3% (active); in experiment [11], 108% (inactive); in [12], 101% (inactive) and 55.6% (inactive). For the same molecule, the growth in experiment [13] is 82.9% (inactive) and 28.9% (inactive); in experiment [14], 77.1% (inactive) and 80.5% (inactive); in [20], 102% (inactive) and 49.5% (inactive); in [15], 95.4% (inactive) and 81.9% (inactive); in [16], 73% (inactive) and 37% (inactive); in experiment [17], 88.4% (inactive) and 9.5% (active). In addition, in experiment [18], the growth was 66.1% (inactive) and -12.1% (active).

Consider `CC(C)Cc1ccc(C(C)C(=O)NCc2ccc(Cn3c(=O)sn(CCCCl)c3=O)cc2)cc1` (centres undefined), for which the growth is 103% (inactive) and -35.9% (active) in experiment [1]; 104% (inactive) and -64% (active) in [2]; 105% (inactive) and -18% (active) in experiment [3]; 91.2% (inactive) and 49.8% (inactive) in experiment [4]; 95.6% (inactive) and 7.88% (active) in [5]; 91.9% (inactive) and -69.6% (active) in [6]. The growth was 91.8% (inactive) and -78.1% (active) in [7]; 92.6% (inactive) and -68.6% (active) in [8]; 90.7% (inactive) and -93.1% (active) in [9]; 107% (inactive) and -71.8% (active) in experiment [10]; 103% (inactive) and -3.28% (active) in experiment [11]; 89.3% (inactive) and -64.7% (active) in [12]. Further, the growth was 98.7% (inactive) and -60.5% (active) in [13]; 88% (inactive) and -91.9% (active) in [14]; 97.3% (inactive) and -100% (active) in experiment [20]; 87.1% (inactive) and -86.6% (active) in experiment [15]; 87.8% (inactive) and 55.6% (inactive) in [16]; 53.4% (inactive) and 3.84% (active) in experiment [17]. Further, the growth in experiment [18] is 90.4% (inactive) and 0.866% (active).
